In the library only some 2.4% were active in any assay of this set; here they are far more common.
Cruzain Triton – blocks cruzain activity in presence of Triton detergent | purified cruzain, Z-FR-AMC fluorescence, 0.01% Triton | Potency, µM, most hits filed as inhibitors | P25779 | AID 1478 | 200,000 tested, 0.43% active; also: nearly all actives have a fitted effect of over 40% in size
Target sequence (P25779 123-467 limits assumed): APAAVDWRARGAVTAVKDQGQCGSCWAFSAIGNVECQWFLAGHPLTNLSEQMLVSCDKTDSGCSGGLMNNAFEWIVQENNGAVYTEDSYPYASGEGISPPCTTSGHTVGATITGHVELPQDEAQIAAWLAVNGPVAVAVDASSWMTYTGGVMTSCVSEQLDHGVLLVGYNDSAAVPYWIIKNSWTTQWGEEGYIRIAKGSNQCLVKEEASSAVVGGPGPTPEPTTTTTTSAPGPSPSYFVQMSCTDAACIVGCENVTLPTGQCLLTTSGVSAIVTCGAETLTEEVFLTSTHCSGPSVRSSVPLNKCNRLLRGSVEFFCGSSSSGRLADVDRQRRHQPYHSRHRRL
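15 min RT preincubation of 1.5 nM cruzain with compound, then 2 uM Z-FR-AMC added; kinetic AMC fluorescence, 60 s delta. Triton X-100 0.01%, pH 5.5.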
Cruzain inh noDet – cruzain (T. cruzi) inhibition without detergent; P25779; purified cruzain, Z-FR-AMC fluorescence, no detergent; Potency, µM, most hits filed as inhibitors; 200,000 tested, 2.3% active; also: nearly all actives have a fitted effect of over 40% in size
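Detergent-free condition (0.00005% Triton X-100) in acetate buffer pH 5.5 with DTT. 1.5 nM enzyme and compound were pre-mixed 15 min, then 2 uM Z-FR-AMC substrate added; reaction progress from fluorescence change between first and third reads (60 s).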
Of the large screens only hits and unclear results are named; the others gave an inactive call. Calls follow the shape of the dose curve; as a rule, active = well fitted curve in the direction sought with a large enough effect; inconclusive = small, poorly fitted or top-dose-only effect, or another doubt; inactive = no such curve, though single readings can be large; an effect the other way counts as inactive or inconclusive.

COc1ccc(-c2nc(C)c(C(C)=O)n2O)cc1OC	none
CC1CCC2(CC1)NC(=O)N(CC(=O)Nc1nc(-c3ccc(F)cc3)cs1)C2=O (stereo not given)	Cruzain inh noDet 25.1µM
COc1cc(-c2cc3n(C)c(C)c(CCC(=O)O)c(=O)n3n2)cc(OC)c1OC	none
COC(=O)c1cn(NC(=O)c2ccc(F)cc2)c(=O)c2ccccc12	none
O=C(NCCc1ccc(Cl)cc1)c1ncn[nH]1	none
COc1cccc(/C=C2/SC(=O)N(CC(=O)N3CCc4ccccc4C3)C2=O)c1OCC(=O)O	Cruzain inh noDet inconclusive
CCN(CC)S(=O)(=O)c1ccc(C(=O)OCC(=O)Nc2sc3c(c2C#N)CCCCC3)cc1	Cruzain inh noDet inconclusive
CCc1ccc(NC(=O)c2ccc3ncsc3c2)cc1	none
CC(C)NC(=O)c1cc2cc([N+](=O)[O-])ccc2s1	none
COc1ccc(-c2c[n+]3c4n2CCCCC4=C(c2ccc(Br)cc2)C3)cc1	Cruzain inh noDet 10µM
COC(=O)C1=C(N)Oc2cc(C)n(Cc3cccnc3)c(=O)c2C1c1cccc(OC)c1OC (stereo not given)	none
COc1cccc(Cn2c(=O)n(-c3ccc(Br)cc3F)c(=O)c3sc4ccccc4c32)c1	Cruzain inh noDet 13µM
CCc1cc(C(=O)N=Nc2c(O)[nH]c3ccc([N+](=O)[O-])cc23)c2ccccc2n1	none
CCn1c2ccc(C)cc2c2nnc(NN)nc21	none
CCN(CC)CCSc1nnc2c3cc(F)ccc3n(CC)c2n1	Cruzain Triton 25µM, Cruzain inh noDet 25µM
O=C(CC(NC(=O)c1ccccc1)c1ccccc1)Nc1cccc2ccccc12 (stereo not given)	Cruzain inh noDet 25.1µM
COc1ccc(NC(=O)c2ccc3c(c2)N(Cc2cccc(Cl)c2)C(=O)c2ccccc2S3(=O)=O)cc1Cl	Cruzain inh noDet 3.2µM
COC(=O)C1(C(=O)OC)Sc2ccccc2C1=O	none
COc1ccccc1NS(=O)(=O)c1cccc(C(=O)N/N=C/c2ccc3c(c2)OCCO3)c1	Cruzain inh noDet inconclusive
Cc1sc2cc3c(c(C(=O)c4ccccc4)[n+]2c1C)-c1cccc2cccc-3c12	none
CS(=O)(=O)N1CCC[C@@]2(CCN(c3ncccn3)C2)C1	none
Cc1nn(-c2ccccc2)c(N2CCCC2)c1/C=N/NC(=O)c1cccc(S(=O)(=O)Nc2ccc(Cl)cc2)c1	Cruzain inh noDet inconclusive
CCCn1c2ccc(C)cc2c2nnc(SCCN3CCCCC3)nc21	Cruzain Triton 14.1µM, Cruzain inh noDet inconclusive
Cc1cccc(S(=O)(=O)N2CN(Cc3ccco3)c3nc4ccccc4nc32)c1	Cruzain inh noDet 25µM
CC(C)c1ccc(NC(=O)c2ccc(NC(=O)CCS(=O)(=O)c3cccs3)cc2)cc1	Cruzain inh noDet 32µM
CCCNc1nc(N2CCOCC2)nc(N2CCOCC2)n1	none
CCC(=O)Nc1cccc(NC(=O)COc2ccc(OC)cc2)c1	none
CC(=O)c1cnc(Nc2nc(C)c3cc(C)c(C)cc3n2)nc1C	none
CCOc1ccc(S(=O)(=O)c2cn(Cc3cc(C)ccc3C)c3ccc(OCC)cc3c2=O)cc1	Cruzain inh noDet 16µM
c1ccc2c(c1)nnn2-c1ncnc2sc3c(c12)CCCC3	none
CC(C)c1ccc(S(=O)(=O)c2cn(Cc3ccc(F)cc3)c3cc4c(cc3c2=O)OCO4)cc1	Cruzain inh noDet inconclusive
O=C(CSc1nc2c([nH]c3ccccc32)c(=O)n1-c1ccc(F)cc1)Nc1ccc2c(c1)OCO2	none
C(=C\c1nc2ccccc2[nH]1)/c1ccccc1	Cruzain inh noDet 20µM
COc1ccc(C(=O)COc2ccc(NC(C)=O)cc2)cc1	none
CCc1nonc1NC(=O)c1oc2cc(C)c(C)cc2c1C	none
COc1ccc(C2CC(c3ccccc3)=NN2C(=O)COC(=O)c2cccnc2)cc1 (stereo not given)	Cruzain inh noDet 16µM
CC(C)(C)c1ccc(C2Sc3ccccc3NC3=C2C(=O)c2ccccc23)cc1 (stereo not given)	Cruzain inh noDet 7.9µM
Cc1ccccc1Cn1c(=O)n(CCc2ccccc2)c(=O)c2c(C)c(C)sc21	none
CCc1nnc(NC(=O)c2oc3cc(C)c(C)cc3c2C)s1	Cruzain inh noDet 13µM
CS(=O)(=O)N1CCC2(CC1)CN(c1ncccn1)C2	Cruzain inh noDet 16µM
CCOc1ccc(-n2c(=O)c3c(C)c(C)sc3n(Cc3ccc(C(C)(C)C)cc3)c2=O)cc1	none
CCCCOc1ccc(C(C)NC(=O)CN2C(=O)CSc3ccc(S(=O)(=O)N4CCOCC4)cc32)cc1 (stereo not given)	Cruzain inh noDet inconclusive
COCCN1Cc2cccc(C(=O)Nc3cccc(OC)c3)c2C1=O	none
